Molecules are shown by their SMILES. Compounds without any hit were thinned out: in the full panel of roughly 83,000, 20% have a hit.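 The endpoint reported here, percent growth, reads 100 for growth as untreated, 0 for no net growth and -100 for all cells dead.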 Unmarked numbers belong to inactive results. Activity calls are given as the source filed them.

The assay relates to CAKI-1 renal. Put plainly: NCI-60 one-dose screen, 48 h (100 = growth as untreated, 0 = no growth, -100 = all killed). The conditions noted are these: 10 µM unless noted. The protocol: Growth inhibition of the CAKI-1 human tumor cell line is measured as a screen for anti-cancer activity. Cells are grown in 96 well plates and exposed to the test compound for 48 hours. Compounds are tested at a single concentration, which is 10^-5 M for most compounds. The reported endpoint is percent growth (GI% or GIPRCNT), where numbers from 0 - 100% represent growth inhibition, and numbers from -100% - 0 represent cell death. For example, a value of 40 represents 60% growth inhibition. A value of 0 means no net growth occurred over the course of the experiment. A value of -40 indicates 40% of cells at the beginning of the experiment died by the end of the experiment. A value of -100 means all cells are dead at the end of the experiment.
NCI-60 Human Tumor Cell Lines Screen was performed using the standard one-dose NCI protocol, which is described in more detail at https://dtp.cancer.gov/discovery_development/nci-60/default.htm.
Compounds with GIPRCNT values below 10 were considered active. Activity score was based on GIPRCNT using the following formula: […]
Score is 0 for GIPRCNT values of 100 or above, 50 for GIPRCNT values of 0, and 100 for GIPRCNT values of -100.
`CC(C)[C@H]1COC(=O)N1[C@@H]1C(=O)N([C@@H](CCC(=O)N2CCN(C3CCCC3)CC2)C(=O)N[C@@H]2CCCc3ccccc32)[C@@H]1/C=C/c1cccc(Cl)c1`: the growth was 59.3%.

For the compound `c1cc2ccc1CNCCN1CCNCc3ccc(cc3)Oc3ccc(cc3)CNCCN(CCNCc3ccc(cc3)O2)CCNCc2ccc(cc2)Oc2ccc(cc2)CNCC1`, the growth was 47.5%.

`CC1(C)C(=NO)C(C)(C)C1=NO`: the growth is 109%.

With `O=C(Nc1cc(F)cc2cccnc12)c1cnc(N2CCNCC2)cn1`, the growth was 52.4%.

On to `CCCCC1COc2cccc3c2N1C=C/C3=C\C(=O)n1ccc2ccccc21` (stereo not given), for which the growth was 41%.

Consider `c1nc(N2CCOCC2)c2[nH]ccc2n1`, for which the growth was 103%.

Regarding `CC1(C)C(=O)/C(=C\c2cccnc2)C[C@]2(C)[C@H]3CC[C@@H]4[C@H]5[C@H](C(=O)/C=C/c6cccnc6)CC[C@]5(C(=O)O)CC[C@@]4(C)[C@]3(C)CC[C@@H]12`, the growth was -66% [100 µM] (active).

Take `COc1cc(C)cc2oc3oc(=O)c(C(=O)c4cc5cc(Br)ccc5o4)cc3c(=O)c12`: the growth is 91.8%.

As for `Cc1cc(C)c(S(=O)(=O)/N=c2/n(-c3ccccc3)nc3n2CCN3C2=NCCN2)c(C)c1`, the growth is 74.4%.

`N#Cc1c(N2CCOCC2)nc(=S)[nH]c1-c1ccco1`: the growth was 58.2%.

Consider `CCOC(CNC(=O)c1cccc([N+](=O)[O-])c1)OCC`, for which the growth was 89.9%.

Consider `Cc1cccc(C[C@H](NC(=O)Nc2ccc(Cl)cc2F)C(=O)N[C@@H]2C(=O)N3C[C@H](O)C[C@H]3C(=O)N3CCCC[C@H]3C(=O)N[C@@H](C)C(=O)N3C[C@H](C)C[C@H]3C(=O)O[C@H]2C)c1`, for which the growth is 8.12% (active).

Take `CC[C@]12C=CCN3CC[C@@]4(c5ccc(OC)cc5N(C)[C@H]4[C@@](O)(C(=O)OC)[C@@H]1OC(=O)CCC(=O)O[C@H]1CC[C@H]4[C@@H]5CCC6=CC(=O)CC[C@@H]6[C@H]5CC[C@]14C)[C@@H]32`: the growth was 6.42% [100 µM] (active).

For `Cc1nn(-c2ccccc2)c(N2CCOCC2)c1-c1nc2ccc([N+](=O)[O-])cc2[nH]1`, the growth was 80%.

As for `COc1ccc(/C=C2\N=C(Nc3ccccc3)N(NC(=O)c3ccccn3)C2=O)cc1`, the growth was 87.5%.

Regarding `O=C(NCCCNC(=O)OCc1ccc2c(Br)cc(Br)c(O)c2n1)OCc1ccc2c(Br)cc(Br)c(O)c2n1`, the growth is -92% (active).

As for `Cn1cc(-c2noc(C(=O)c3cn(C)c4ncccc34)n2)c2ccccc21`, the growth is 86.2%.

Turning to `NC(=S)Cc1ccccc1`, the growth is 89.1%.

For the compound `O=C(O)c1cc([N+](=O)[O-])ccc1Br`, the growth is 97.6%.

In the case of `CSc1nc(N)c(N=Nc2ccc(S(=O)(=O)Nc3nnc(C)s3)cc2)c(=O)[nH]1`, the growth is 139%.

Regarding `COc1ccc(-c2ccc(NNC(=O)c3ccc(F)cc3)nn2)cc1OC`, the growth is 17.3%.

For `C=C(C)[C@@H]1CC[C@]2(COCCC#N)CC[C@]3(C)[C@H](CC[C@@H]4[C@@](C)(CCCNCCC#N)[C@H](C(=C)C)CC[C@]43C)[C@@H]12`, the growth was 27% [100 µM].

For `COc1ccc2c(c1)C(C)Cc1c(Cl)nc(C)nc1N2C` (stereo not given), the growth is 25.4%.

Take `CC[C@@](C)(NC(=O)[C@H](C)NC(=O)CCNC(=O)C(C)(C)NC(=O)[C@H](C)NC(=O)[C@@H]1CCCN1C(=O)[C@@](C)(CC)NC(=O)[C@H](Cc1ccccc1)NC(=O)C1CCCN1C(=O)C(C)(C)NC(=O)C1CCCN1C(=O)C(C)(C)NC(C)=O)C(=O)NCCC(=O)N[C@@H](CC(C)C)C(=O)NC(C)(C)C(=O)NCCC(=O)N[C@@H](CC(C)C)C(=O)NC(C)(C)C(=O)NC(C)(C)C(=O)N[C@@H](CC(C)C)C(=O)NCCC(=O)NCO` (stereo not given in full): the growth is -98.2% (active).

As to `C#C[C@]1(O)CC[C@H]2[C@@H]3CC=C4c5nc(Nc6ccc(OC)cc6OC)sc5CC[C@]4(C)[C@H]3CC[C@@]21C`, the growth was 26.4%.

For `CCn1cc(-c2ccnc(NCCNS(=O)(=O)c3ccc(Br)cc3)c2)c(-c2cccc(OC)c2)n1`, the growth was 66.1%.

Turning to `CN(C)Cc1ccc[nH]1`, the growth was 81.8%.

For the compound `Clc1ccccc1/C=N\Nc1ccccn1`, the growth was 80.2%.

On to `Cn1cc(-c2nnc(-c3cn(C)c4ncccc34)o2)c2ccccc21`, for which the growth is 30.9%.

As to `COc1ccc(C(=O)c2nccc3cc(OC)c(OC)cc23)cc1OC`, the growth is 75.8%.

On to `O=C(CCNCc1ccccc1)c1ccccc1`, for which the growth was 100%.

For the compound `O=C(O)c1ccccc1C(F)(F)F`, the growth is 87.8%.

Regarding `COc1ccc2nc3c(cc2c1)C(=O)CC(c1ccccc1)C3` (stereo not given), the growth is 31.3%.

Regarding `Clc1ccc(/C=N/Nc2nc3ccccc3s2)c(Cl)c1`, the growth is 82%.

As for `C=C(C)[C@@H]1CC[C@]2(C(=O)NCCNCCNC(=O)OC(C)(C)C)CC[C@]3(C)[C@H](CC[C@@H]4[C@@]5(C)CCC(=O)C(C)(C)[C@@H]5CC[C@]43C)[C@@H]12`, the growth was 18.6% [100 µM].

With `O=C(NCCO)c1cccnc1`, the growth is 98.3%.

As for `CCN(CC)c1ccc(/C=C/c2ccc3cc(C)ccc3[n+]2CC)cc1`, the growth is 15.7%.

As for `O=S(=O)(NCc1ccccc1)c1ncnc2nc[nH]c12`, the growth is 104%.

In the case of `CN(C)c1ccc(N=Nc2ccc3ccccc3c2)cc1`, the growth was 91.4%.

Regarding `CC(C)c1ccc(/C=N/N=C(N)N)cc1`, the growth was 50.9%.
